# Measurements as given in ChEMBL document CHEMBL4513216, “Probing the Open Global Health Chemical Diversity Library for Multistage-Active Starting Points for Next-Generation Antimalarials” (ACS Infect Dis, 2020).
# Hit rate of the full screen: of about 69,000 compounds, about 8,600 (12%) showed an effect of 50% or more. The list comes from a sample in which strong results are over-represented; it also holds similar structures and randomly drawn compounds.
# Tested on: Plasmodium berghei
# Test: Screen against P. berghei liver stage (PbLuc), transformed with Luciferase, at 10uM
# Type: functional, HepG2
# Conditions: tested at 10 uM
row,Structure (SMILES),INHIBITION
1,COc1cccc(CC2CN(C3CCCCC3)CCO2)c1 (stereo not drawn),36.2%
2,Nc1cc2c(nn1)CCN(C(=O)C1CCc3ccccc31)C2 (stereo not drawn),17.4%
3,CN1C(=O)CCC12CCCN(Cc1nccs1)C2 (stereo not drawn),59%
4,Cc1ncc(CNCC(=O)NCC(F)(F)F)n1-c1ccccc1,41.5%
5,Cc1ccc(=O)n(CC2(O)CCN(Cc3cnn(C)c3)CC2)n1,-3.31%
6,COc1ccc(CNc2nc(C3CC3)nc3c(C)nn(C)c23)cc1,-26.1%
7,CCN(Cc1ccc(O)c(C(=O)O)c1)CC1CCCO1 (stereo not drawn),42.3%
8,O=S(=O)(c1cnccc1N1CCN(CCO)CC1)N1CCOCC1,36.8%
9,c1coc(CN2CCC3(CCOCC3COCC3CC3)CC2)c1 (stereo not drawn),18.6%
10,CC(NC(=O)NCc1ccccc1)(C(=O)O)c1ccco1 (stereo not drawn),58%
11,CCOCCc1nc(-c2cnn3c(C)cc(C)nc23)no1,10.6%
12,CCn1cc(Cl)c(C(=O)Nc2ccc3c(c2)C(C)(C)C(=O)N3C)n1,20.9%
13,CN(Cc1nccs1)C1CCN(c2ncccn2)CC1,21.5%
14,OCC(O)CSCc1cc(Cl)ccc1Cl (stereo not drawn),5.41%
15,CCn1cc(C(=O)Nc2cc(C(=O)OC)ccc2C(=O)OC)cn1,13.3%
16,CCN1C[C@@H]2C[C@H](C(=O)NCc3cccnc3)[C@H](C1)O2,50%
17,COc1cccc(-c2noc(C3CCN(Cc4ccccc4F)C3)n2)c1 (stereo not drawn),84.2%
18,Cc1cc(N2CCC(NC(=O)CCc3ccco3)CC2)nc(C)n1,38.7%
19,CN(c1nccc(-c2cnc3sccn3c2=O)n1)C1CCCCC1,18.9%
20,Cc1nc2cc(-c3nccn3C)nn2c(N2CCCC(O)C2)c1C (stereo not drawn),6.335%
21,Cc1ccc2oc(CN3CCC(C(=O)O)(n4ccnc4)CC3)c(C)c2c1,-23.5%
22,Cc1noc([C@H]2C[C@@H]3CCN(C(=O)C4CCOCC4)C[C@H]3O2)n1,41.5%
23,CCC(CNC1CCN(C(C)=O)CC1)Oc1cccc(C)c1 (stereo not drawn),61.5%

row,Structure (SMILES),INHIBITION
1,CCOCCN1CCN(CC2(O)CCCCC2)CC1,10.6%
2,Cc1cc(F)cc(S(=O)(=O)NCCCN2CCC(O)CC2)c1,25.1%
3,COc1ccc(N2CCN(C(=O)c3cc(=O)c(OC)c[nH]3)CC2)cc1,-13.8%
4,CN(C)CCN1CCO[C@@H]2CN(C(=O)c3cccs3)CC[C@@H]2C1,15.9%
5,COc1cc(C)nc(N2CCN(C(=O)COC3CCCC3)CC2)n1,26.36%
6,Cc1[nH]c2ccc(C#N)cc2c1CCNc1ncnc2c1CCNCC2,44.3%
7,COC1C[C@@H]2CN(C(=O)Cc3ccc(C)s3)C[C@@H]2C1 (stereo partly drawn),-34.45%
8,Cc1cc(C(=O)N2CCCC3(C=Cc4ccccc4O3)CC2)cc(=O)[nH]1 (stereo not drawn),-155%
9,Cc1nc(CN(C)c2nccc(N(C)C)n2)cs1,51.5%
10,N#CC1CCCN(S(=O)(=O)c2ccc(C(=O)NCC(F)F)cc2)C1 (stereo not drawn),49.2%
11,COc1cccc(OC)c1CNC(Cc1ccsc1)c1ccc(C)cn1 (stereo not drawn),84.2%
12,O=C(c1cccnc1)N1C[C@H]2CC[C@@H](C1)N(Cc1cccc(Cl)c1F)C2,-48.4%
13,O=C(NC1CC1)c1ccnc(N2CCOC(c3ccc(Cl)c(Cl)c3)C2)c1 (stereo not drawn),86.6%
14,COc1ncc(NCc2ccc(C#N)cc2)cc1C(N)=O,8.12%
15,Cn1ncc2c1C(COCC1CC1)N(Cc1ccoc1)CC2 (stereo not drawn),-29.3%
16,O=C(c1ccco1)N1Cc2cnn(CC3CC3)c2C(COCC2CC2)C1 (stereo not drawn),50.4%
17,O=C(c1ccnc(C2CCNCC2)c1)N1CCCC1,7.43%
18,CCOC(=O)C1CCN(C(=O)CN2CCCC2c2ccccc2C)CC1 (stereo not drawn),70.1%
19,CNCc1n[nH]c(=O)n1-c1ccccc1Oc1ccccc1,-107%
20,O=C(C1COCCO1)N1CCN(CC(F)(F)F)c2ccccc21 (stereo not drawn),-8.22%
21,O=C1CCC2(CCCN(C(=O)NCc3ccccc3)CC2)N1 (stereo not drawn),8.74%
22,C[C@H]1C(=O)NC[C@H]2CN(Cc3cccc(F)c3)C[C@H]21,23.5%
23,CC(=O)N1CCCN(C(=O)c2ccc(=O)n(C)c2)c2ccccc21,62.6%

row,Structure (SMILES),INHIBITION
1,O=C1CCCN1Cc1nnc2n1CCCN(Cc1ccco1)C2,-9.23%
2,COc1cc(F)ccc1NC(=O)NCCNC(=O)OC(C)(C)C,19.1%
3,COCC(=O)N1CCc2ncc(Cn3cncn3)n2CC1,15.9%
4,CC(C)c1noc(-c2ccnc(-n3cnc(C(=O)O)c3)c2)n1,-8.35%
5,O=C(c1c[nH]c(=O)[nH]c1=O)N1CCCC(c2nccn2CC2CCC2)C1 (stereo not drawn),22%
6,O=C(NCc1ccc(Br)c(F)c1)Nc1cn[nH]c1,4.97%
7,O=S(=O)(NCC(c1ccsc1)N1CCCCCC1)c1cccs1 (stereo not drawn),60%
8,COCC(C)N1CCN(CCc2ccc3c(c2)CCO3)CC1 (stereo not drawn),51.9%
9,CCCn1nc2c(cc1=O)CN(CCCN1CCCC1=O)CC2,6.56%
10,CCc1ncnc(N2CCOCC2C(N)=O)c1F (stereo not drawn),-4.95%
11,CS(=O)(=O)NCc1ncn2c1CN(CCN1CCCC1)CCC2,31.1%
12,CC1CCN(CC(=O)NC2CCN(C(C)c3ccccc3)CC2)CC1 (stereo not drawn),-1.845%
13,CN(C)[C@@H]1COC[C@@H]2CN(Cc3ccc4c(c3)OCO4)C[C@@H]21,-13.7%
14,CCN(Cc1ccc2c(c1)OCCO2)C(=O)NCCc1cnn(C)c1,8.15%
15,O=C(NCc1ccc(F)cc1)NCC1(N2CCOCC2)CCSC1 (stereo not drawn),40.5%
16,Cc1nc(CNC(=O)c2cc(COc3ccccc3)[nH]n2)n[nH]1,15.7%
17,CC(=O)c1ccc(N2CCN(C(=O)NCc3cc[nH]n3)CC2)cc1,48.4%
18,COc1ccc(C)cc1-n1ccc(C(=O)NCC2CCCOC2)n1 (stereo not drawn),17.3%
19,COc1ccc(S(=O)(=O)N2CCc3ccc(F)cc32)cc1C(=O)O,15.3%
20,CCC(=O)N1CCc2nc3cc(OC)c(OC)cc3c(=O)n2CC1,59.1%
21,CC(C)(C)CC(=O)NS(=O)(=O)c1ccc(C#N)cc1C(F)(F)F,19.2%
22,CCCC(=O)N(CCCN1CCOCC1)c1nc2c(C)c(C)ccc2s1,60.1%
23,O=C(NCc1cccnc1)[C@@H]1C[C@@H]2CCN(c3ncc(F)cn3)C[C@@H]2O1,-9.71%

row,Structure (SMILES),INHIBITION
1,O=c1[nH]c(-c2ccccc2)nc2c1CCN(S(=O)(=O)N1CCCC1)C2,9%
2,Cc1noc(C)c1C(=O)N1CC[C@]2(C[C@@H](OCc3cccnc3)CO2)C1,10.1%
3,O=C1CC(NS(=O)(=O)c2ccc(Cl)cc2)CN1 (stereo not drawn),45.5%
4,CCn1cnnc1C1CCN(C(=O)c2ccnc(N(C)C)c2)CC1,31.6%
5,Cn1ccc(C(=O)NC2CCC23CCN(Cc2cnn(C)c2)CC3)c1 (stereo not drawn),-28.7%
6,Cc1csc(CNC(=O)NC(C)c2ccc3c(c2)OCCO3)n1 (stereo not drawn),44.9%
7,Cc1csc(C(C#N)C(=O)NCc2ccccc2)n1 (stereo not drawn),52.6%
8,CC(Cn1cc(Br)cn1)C(=O)Nc1ccc(C(N)=O)cc1 (stereo not drawn),72.7%
9,O=C(NCc1ccco1)c1cc[n+]([O-])cc1,-10.0965%
10,CCOC(=O)[C@H]1[C@@H](O)C(=O)N(C)C12CCN(C(=O)OCC)CC2,20%
11,CN(C)c1ccc(C(=O)N2CCCC2c2cnn(C)c2)cn1 (stereo not drawn),-13.3%
12,O=C(c1ccco1)N1C[C@H]2CN(Cc3cccc(F)c3)C(=O)[C@H]2C1,1.94%
13,NS(=O)(=O)c1ccc(C(=O)N2CCCC2c2ccccc2)o1 (stereo not drawn),12.7%
14,CSc1ccc(CNC2CCN(CCc3ccncc3)CC2)cc1,16.1%
15,O=C(c1ncccn1)N1C[C@H]2CCC[C@@]2(COCC2CCOCC2)C1,0%
16,CCSCCNC(=O)Nc1cc(C(=O)N2CCOCC2)ccc1Cl,36.9%
17,CCC(C(=O)NC1CCCCC1)n1ccc2ncccc2c1=O (stereo not drawn),-4.12%
18,Cc1nn(C)c(C)c1C1COCCN1C(=O)c1ccc(Cl)o1 (stereo not drawn),-16%
19,Cc1c[nH]c(CN(C)C(C(=O)O)c2c(F)cccc2Cl)n1 (stereo not drawn),16.5%
20,COc1ccc(CCNC(=O)NCc2cccc(C(N)=O)c2)cc1OC,37.4%
21,Cc1ccc2c(n1)N(C)CCN(C(=O)C1CC1)C2,7.84%
22,CCSc1nc2ccccc2c(=O)n1OCC(=O)OC,60.8%
23,CCS(=O)(=O)c1ccc2oc([C@H]3CCN(Cc4ccccc4)C3)nc2c1,-81.2%

row,Structure (SMILES),INHIBITION
1,Clc1ccc2nncc(N3CCCCC3)c2c1,-0.991%
2,CCNc1cc2c(nn1)CCN(C(=O)c1cc3nc(C)ccc3o1)C2,35.3%
3,CCS(=O)(=O)N1CCc2onc(COc3ccccn3)c2C1,3.88%
4,CCn1c(C)nnc1CN(C)C1CCN(CCS(=O)(=O)CC)C1 (stereo not drawn),-49.5%
5,Cn1ccnc1CN1CCc2ncnc(N3CCCC3)c2CC1,-78.5%
6,Cc1ccc(N2CCC3(CC2)CCN(C2CCOC2)CC3)nn1 (stereo not drawn),8.85%
7,Cc1noc(C)c1C(=O)N1Cc2ncn(C)c2C(COCC(C)C)C1 (stereo not drawn),36.7%
8,O=C(CC1CC1)N1CCc2ncc(Cn3cncn3)n2CC1,57.9%
9,CN(Cc1cnn(C)c1)S(=O)(=O)N1CCCC1c1ccco1 (stereo not drawn),52.2%
10,Cc1ccc(NC2CCN(C(=O)CCc3ccsc3)CC2)nn1,-59.4%
11,CCc1cc(NCC(O)CN2CCCCC2)n2ncnc2n1 (stereo not drawn),-0.79%
12,CC(C(=O)NCc1ccc(N2CCCCC2)nc1)n1cncn1 (stereo not drawn),7.12%
13,Cc1cc(C)nc(N2CCC(C(=O)Nc3n[nH]c(C)n3)CC2)n1,47.3%
14,CC(C)CNC(=O)c1ccc2c(=O)n(-c3ccccc3)cnc2c1,60.9%
15,CN(C)C1COC2(CCN(Cc3ccc4c(c3)OCO4)CC2)C1 (stereo not drawn),-50.4%
16,COCc1ncn2c1CN(S(=O)(=O)Cc1ccc(C)cc1)CC2,-0.55%
17,O=C(Cn1ccc(C(=O)O)n1)Nc1c(Cl)cccc1Cl,19.09%
18,Cc1cccc(N2CCC(N3CCC4(CCCNC4=O)C3)CC2)c1C (stereo not drawn),32.7%
19,COc1cccc(CNc2nnc(C(C)(C)C)o2)c1OC,7.22%
20,O=C1CC[C@H]2[C@H](CCN2c2ncccn2)N1c1ccccc1,55.4%
21,Cc1cc(C[C@@H]2CCC[C@H]2NCc2cccc(F)c2F)on1,15.9%
